From PubChem BioAssay (NCATS)
Records with an inconclusive call do not appear. Activity calls are given as the source filed them. Unless noted, the call rests on the fitted dose curve; in most records, active means well fitted curve in the direction sought with a large enough effect; inconclusive means small, poorly fitted or top-dose-only effect, or another doubt; inactive means no such curve, though single readings can be large; an effect the other way counts as inactive or inconclusive.

Tests used:
[1] = AP1 Signaling Pathway (AID 357; active means well fitted curve in either direction with a large enough effect, not every such curve was filed as active;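 further: ME-180 reporter cells stimulated with EGF at its EC50 level; on the % scale 0 is the no-effect control and ±100 the full control effect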); settings: ME-180 AP-1-bla reporter, EGF-induced, beta-lactamase ratio, 5 h; at 17.2 µM (top of the series) unless noted
Procedure, shortened: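 Cells are seeded overnight, exposed to compound titrations and an EC50 level of EGF for 5 hours at 37 °C, then loaded with CCF4 dye for 2.5 hours. Beta-lactamase activity under the AP-1 element is read as a blue/green ratio.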

[2] = Stat Signaling Pathway (AID 446; active means well fitted curve in either direction with a large enough effect, not every such curve was filed as active;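 further: ME-180 cervical cancer cells given 40 pM IL-6 alongside compound; SIE-controlled beta-lactamase reporter measured as 460/530 nm FRET emission ratio; on the % scale 0 is the no-effect control and ±100 the full control effect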); settings: ME-180 SIE beta-lactamase reporter, IL-6 stimulated, 5 h; at 17.2 µM (top of the series) unless noted
Procedure, shortened: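 ME-180 cells carrying a SIE-driven beta-lactamase reporter are stimulated with 40 pM IL-6 for 5 h at 37C in the presence of compound. The 460/530 nm FRET substrate ratio is read after 2.5 h at RT. Data are normalised to 300 pM IL-6 and to 125 nM JAK inhibitor controls.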

[3] = molecular target: Glucocorticoid receptor (Homo sapiens) (UniProt P04150); experiment: GR-GFP Redistribution (AID 450;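 active means compounds whose dose series gives a full or clear partial fitted curve of increased nuclear translocation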; further: potency means the concentration at half of the fitted maximal effect)
Glucocorticoid receptor (Homo sapiens), sequence (P04150 whole entry, looked up, the tested form may be a part): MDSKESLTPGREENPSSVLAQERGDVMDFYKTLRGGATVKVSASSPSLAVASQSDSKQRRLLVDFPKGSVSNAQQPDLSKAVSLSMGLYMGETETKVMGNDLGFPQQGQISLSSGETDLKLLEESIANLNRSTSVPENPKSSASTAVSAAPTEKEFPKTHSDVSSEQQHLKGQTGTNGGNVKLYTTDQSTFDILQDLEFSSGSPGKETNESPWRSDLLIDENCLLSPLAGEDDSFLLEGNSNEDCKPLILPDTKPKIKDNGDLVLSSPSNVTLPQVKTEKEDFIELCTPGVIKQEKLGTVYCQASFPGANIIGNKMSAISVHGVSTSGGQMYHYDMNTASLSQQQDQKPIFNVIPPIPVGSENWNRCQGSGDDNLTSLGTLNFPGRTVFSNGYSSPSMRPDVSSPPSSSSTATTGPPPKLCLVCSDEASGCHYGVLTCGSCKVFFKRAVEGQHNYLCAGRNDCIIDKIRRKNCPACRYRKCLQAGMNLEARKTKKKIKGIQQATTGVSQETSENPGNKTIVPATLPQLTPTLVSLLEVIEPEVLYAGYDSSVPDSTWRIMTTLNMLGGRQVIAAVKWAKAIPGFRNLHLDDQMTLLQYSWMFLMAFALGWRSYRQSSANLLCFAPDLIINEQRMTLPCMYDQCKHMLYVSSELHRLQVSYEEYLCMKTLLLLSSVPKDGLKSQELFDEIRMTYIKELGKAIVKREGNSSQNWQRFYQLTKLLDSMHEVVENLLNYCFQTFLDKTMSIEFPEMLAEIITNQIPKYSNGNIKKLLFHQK

[4] = molecular target: Glucocorticoid receptor (Homo sapiens) (UniProt P04150); experiment: GR-EFC Redistribution (AID 451; calls by dose curve; further: potency means the concentration at half of the fitted maximal effect); settings: CHO-K1 GR-EFC translocation, beta-gal luminescence, 2 h
Procedure, shortened: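 CHO-K1 cells expressing nuclear EA and GR-ED fragments of b-gal; compounds titrated up to 46 uM final, 2 h at 37 C. GR nuclear translocation read as complemented b-gal luminescence after 1 h RT detection.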

[5] = molecular target: Mitogen-activated protein kinase 10 (Mus musculus) (UniProt Q61831); experiment: JNK3 AlphaScreen Assay (AID 530; active means well fitted curve in either direction with a large enough effect, not every such curve was filed as active;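 further: kinase came from lysate of stimulated human HepG2 cells; signal reports phosphorylation of biotinylated GST-cJun 1-79 at Ser73 with 10 µM ATP; on the % scale 0 is the no-effect control and ±100 the full control effect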)
Procedure, shortened: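 qHTS format: compounds tested as titrations against IL-1beta/TNF-alpha-activated HepG2 lysate JNK3 with biotin-GST-cJun substrate and 10 uM ATP at room temperature. Loss of anti-phospho-cJun AlphaScreen signal indicates inhibition.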

[6] = molecular target: 3',5'-cyclic-AMP phosphodiesterase 4B (Homo sapiens) (UniProt Q07343); experiment: qHTS Assay for Inhibitors of PDE-IV (AID 607; active means well fitted activation curve with a large enough effect in the main read-out, with a control signal flat, not every such curve was filed as active; further: % of control where 0% means no effect)
3',5'-cyclic-AMP phosphodiesterase 4B (Homo sapiens), sequence (Q07343 whole entry, looked up): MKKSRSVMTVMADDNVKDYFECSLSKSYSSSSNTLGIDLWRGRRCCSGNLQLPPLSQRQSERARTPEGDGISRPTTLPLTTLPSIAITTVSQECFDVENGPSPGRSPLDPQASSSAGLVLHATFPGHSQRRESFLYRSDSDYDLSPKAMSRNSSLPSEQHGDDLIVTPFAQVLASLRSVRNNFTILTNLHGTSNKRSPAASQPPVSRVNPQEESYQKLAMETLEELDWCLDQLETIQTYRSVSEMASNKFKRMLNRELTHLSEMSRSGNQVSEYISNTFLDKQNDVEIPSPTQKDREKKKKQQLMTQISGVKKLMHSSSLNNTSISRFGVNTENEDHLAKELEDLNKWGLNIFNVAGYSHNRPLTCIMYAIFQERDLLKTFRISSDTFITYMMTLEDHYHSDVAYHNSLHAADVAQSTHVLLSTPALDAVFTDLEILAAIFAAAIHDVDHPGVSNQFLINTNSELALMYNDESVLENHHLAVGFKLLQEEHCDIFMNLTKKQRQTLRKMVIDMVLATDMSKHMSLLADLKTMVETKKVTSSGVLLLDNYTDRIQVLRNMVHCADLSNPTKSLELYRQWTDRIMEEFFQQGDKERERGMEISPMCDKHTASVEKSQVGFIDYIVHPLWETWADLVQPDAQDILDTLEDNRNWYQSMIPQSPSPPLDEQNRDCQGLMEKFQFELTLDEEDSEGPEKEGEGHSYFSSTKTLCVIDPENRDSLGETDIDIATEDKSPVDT
Procedure, shortened: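 HEK293 ACTOne cells with CNG channel (1000/well), endogenous PDE4; membrane potential dye, compounds up to 22.9 uM final. Fluorescence Ex 535/Em 590; RO 20-1724 (100 uM final) as reference.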

[7] = molecular target: Pyruvate kinase (Leishmania mexicana) (UniProt Q27686); experiment: qHTS Validation Assay for Inhibitors of Leishmania Mexicana Pyruvate Kinase (AID 945);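 further: 0% = DMSO only neutral control wells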
Procedure, shortened: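 Compounds are tested as eight-point concentration series. Reactions contain 0.2 nM LmPYK E451W, 0.5 mM PEP, 0.1 mM ADP, 7 mM MgCl2 and 50 mM KCl at pH 7.2, run 1 h at room temperature, then read by PKLight luminescence.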

[8] = molecular target: Pyruvate kinase PKM (Homo sapiens) (UniProt P14618); experiment: qHTS Assay for Activators of Human Muscle Pyruvate Kinase (AID 954; active means well fitted curve in the direction sought with a large enough effect, not every such curve was filed as active;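 further: 0% = uninhibited enzyme and -100% = no enzyme or full thiadiazolimine inhibition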)
Pyruvate kinase PKM (Homo sapiens), sequence (P14618 whole entry, looked up): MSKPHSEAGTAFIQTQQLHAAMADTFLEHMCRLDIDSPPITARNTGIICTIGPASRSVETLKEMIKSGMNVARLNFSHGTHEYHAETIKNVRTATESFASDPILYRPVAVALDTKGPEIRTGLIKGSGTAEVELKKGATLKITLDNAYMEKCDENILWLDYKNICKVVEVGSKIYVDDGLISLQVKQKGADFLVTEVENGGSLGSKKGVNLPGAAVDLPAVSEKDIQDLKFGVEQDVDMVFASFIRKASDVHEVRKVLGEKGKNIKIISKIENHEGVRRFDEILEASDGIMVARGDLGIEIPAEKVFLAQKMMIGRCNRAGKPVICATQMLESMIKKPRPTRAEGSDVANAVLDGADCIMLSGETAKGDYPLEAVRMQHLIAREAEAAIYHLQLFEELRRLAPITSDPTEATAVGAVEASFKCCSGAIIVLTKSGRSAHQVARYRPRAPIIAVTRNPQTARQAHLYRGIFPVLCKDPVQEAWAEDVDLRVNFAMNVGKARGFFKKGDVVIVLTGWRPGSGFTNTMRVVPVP
Procedure, shortened: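 Purified human PKM2 (0.1 nM) with 0.5 mM PEP (Km) and 0.1 mM ADP in 50 mM imidazole pH 7.2, KCl, MgCl2, 1 h at room temperature; ATP formed read by coupled luciferase luminescence. Normalized to no-enzyme/110 uM thiadiazolimine inhibition; 0.3 nM enzyme column for activation.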

[9] = molecular target: Alpha-galactosidase A (Homo sapiens) (UniProt P06280); experiment: Counterscreen for Glucocerebrosidase Inhibitors: qHTS Assay for Human alpha-Galactosidase at pH 4.5 (AID 992); further: 0% is about no effect
Alpha-galactosidase A (Homo sapiens), sequence (P06280 whole entry, looked up): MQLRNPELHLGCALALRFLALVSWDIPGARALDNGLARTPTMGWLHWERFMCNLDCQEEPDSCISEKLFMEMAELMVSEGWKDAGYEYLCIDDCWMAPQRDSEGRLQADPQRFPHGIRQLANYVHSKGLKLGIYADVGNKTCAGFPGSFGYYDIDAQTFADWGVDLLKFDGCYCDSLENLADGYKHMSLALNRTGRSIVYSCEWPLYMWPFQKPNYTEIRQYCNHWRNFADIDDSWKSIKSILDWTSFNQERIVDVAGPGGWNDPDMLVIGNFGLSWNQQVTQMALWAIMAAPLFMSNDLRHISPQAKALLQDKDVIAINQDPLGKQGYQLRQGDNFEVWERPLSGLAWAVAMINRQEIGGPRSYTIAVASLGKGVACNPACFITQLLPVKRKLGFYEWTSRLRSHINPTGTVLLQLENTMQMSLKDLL
Procedure, shortened: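 Human enzyme (2 nM) with 80 uM 4-methylumbelliferyl alpha-D-galactopyranoside in 50 mM citric acid, 0.005% Tween-20, pH 4.5, 20 min at room temperature. Compounds 0.7 nM–77 uM; fluorescence Ex 365/Em 440 after pH 10 stop; AC50 from Hill fits.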

[10] = molecular target: Cytochrome P450 3A4 (Homo sapiens) (UniProt P08684); experiment: qHTS Assay for Inhibitors and Substrates of Cytochrome P450 3A4 (AID 884); further: on the % scale 0 is the no-effect control and ±100 the full control effect; nearly all actives have a fitted effect of over 50% in size
Procedure, shortened: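 20 nM human CYP3A4 with 25 uM Luciferin-PPXE (at KM) in 200 mM KPO4, preincubated 10 min with compound; NADPH regeneration started a 60 min RT reaction. Luciferin detected by luminescence, normalized to 57 uM ketoconazole as full inhibition.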

[11] = Confirmation and Secondary Assay for Modulators of Hemoglobin Beta Chain Splicing at IVS2 654 locus (AID 910);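 further: HeLa cells stably carrying EGFP split by mutant beta-globin IVS2-654 intron; % of control where 0% means no effect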
Procedure, shortened: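 HeLa cells stably expressing EGFP interrupted by β-globin IVS2-654 intron, seeded overnight in Opti-MEM/2% FCS, then treated 2 days at 37 °C. Restored splicing read as total peak GFP intensity per well by laser scanning cytometry (488 nm excitation, 500–520 nm emission); 500 nM antisense PNA as control.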

[12] = Confirmation and Secondary Assay for Modulators of Hemoglobin Beta Chain Splicing at IVS2 705 locus (AID 930);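 further: HeLa cells stably expressing the EGFP-705 splicing reporter; GFP fluorescence per well restored by corrected splicing of the IVS2-705 intron in EGFP; % of control where 0% means no effect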
Procedure, shortened: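 Fluorescence gain (488 nm laser, 500-520 nm PMT) reflects restored correct splicing of a mutant IVS2-705 intron inside EGFP in stably transfected HeLa cells after 2-day compound treatment.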

[13] = molecular target: Ubiquitin carboxyl-terminal hydrolase 1 (Homo sapiens) (UniProt O94782); experiment: Inhibitors of USP1/UAF1: Pilot qHTS (AID 504865); further: potency means the concentration at half of the fitted maximal effect; nearly all actives have a fitted effect of over 35% in size
Ubiquitin carboxyl-terminal hydrolase 1 (Homo sapiens), sequence (O94782 whole entry, looked up): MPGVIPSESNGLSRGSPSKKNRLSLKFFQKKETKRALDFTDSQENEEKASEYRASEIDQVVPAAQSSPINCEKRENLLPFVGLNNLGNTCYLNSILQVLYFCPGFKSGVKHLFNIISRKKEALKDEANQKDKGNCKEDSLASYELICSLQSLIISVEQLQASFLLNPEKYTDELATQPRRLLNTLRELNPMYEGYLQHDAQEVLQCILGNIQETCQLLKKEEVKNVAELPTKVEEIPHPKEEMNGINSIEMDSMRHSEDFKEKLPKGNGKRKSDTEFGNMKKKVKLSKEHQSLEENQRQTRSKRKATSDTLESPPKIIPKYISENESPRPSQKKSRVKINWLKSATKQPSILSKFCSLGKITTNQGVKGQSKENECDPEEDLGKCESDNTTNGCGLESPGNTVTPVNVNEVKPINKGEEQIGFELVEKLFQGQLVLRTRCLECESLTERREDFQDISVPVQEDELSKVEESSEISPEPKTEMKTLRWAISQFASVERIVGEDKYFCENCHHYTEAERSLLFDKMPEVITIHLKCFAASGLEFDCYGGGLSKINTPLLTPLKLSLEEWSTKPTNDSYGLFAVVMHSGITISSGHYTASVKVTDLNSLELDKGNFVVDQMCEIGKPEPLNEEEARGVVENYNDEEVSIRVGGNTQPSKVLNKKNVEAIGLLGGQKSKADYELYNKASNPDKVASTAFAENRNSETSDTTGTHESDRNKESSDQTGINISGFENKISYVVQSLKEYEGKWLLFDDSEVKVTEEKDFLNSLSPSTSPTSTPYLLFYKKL
Procedure, shortened: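 1nM USP1/UAF1 + cpd, 15 min RT; start w/ Ub-Rho 150nM final; kinetic FL 480/540 nm, 6 reads q60 s. Buffer 50mM HEPES pH 7.8, 0.5mM EDTA, 1mM TCEP, 0.01% Tween-20, 0.1 mg/ml BSA.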

[14] = molecular target: Estrogen receptor (Homo sapiens) (UniProt P03372); experiment: qHTS assay for small molecule agonists of estrogen receptor alpha signaling (AID 588514; calls by dose curve;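 further: 0% = vehicle only and 100% = reference agonist; nearly all actives have a fitted effect of over 70% in size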)
Procedure, shortened: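 ER-alpha-UAS-bla GripTite HEK 293 cells in medium with 2% charcoal/dextran-treated FBS were treated with compound titrations at 37 C for 18 hrs; beta-lactamase reporter read by CCF4 fluorescence after 2 hrs at RT.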

[15] = molecular target: Androgen receptor (Homo sapiens) (UniProt P10275); experiment: qHTS assay for small molecule antagonists of androgen receptor signaling (AID 588516; active means well fitted curve in the direction sought with a large enough effect in the signal ratio, with a control signal flat, not every such curve was filed as active; the % refers to the signal ratio; further: on the % scale 0 is the no-effect control and ±100 the full control effect)
Androgen receptor (Homo sapiens), sequence (P10275 whole entry, looked up): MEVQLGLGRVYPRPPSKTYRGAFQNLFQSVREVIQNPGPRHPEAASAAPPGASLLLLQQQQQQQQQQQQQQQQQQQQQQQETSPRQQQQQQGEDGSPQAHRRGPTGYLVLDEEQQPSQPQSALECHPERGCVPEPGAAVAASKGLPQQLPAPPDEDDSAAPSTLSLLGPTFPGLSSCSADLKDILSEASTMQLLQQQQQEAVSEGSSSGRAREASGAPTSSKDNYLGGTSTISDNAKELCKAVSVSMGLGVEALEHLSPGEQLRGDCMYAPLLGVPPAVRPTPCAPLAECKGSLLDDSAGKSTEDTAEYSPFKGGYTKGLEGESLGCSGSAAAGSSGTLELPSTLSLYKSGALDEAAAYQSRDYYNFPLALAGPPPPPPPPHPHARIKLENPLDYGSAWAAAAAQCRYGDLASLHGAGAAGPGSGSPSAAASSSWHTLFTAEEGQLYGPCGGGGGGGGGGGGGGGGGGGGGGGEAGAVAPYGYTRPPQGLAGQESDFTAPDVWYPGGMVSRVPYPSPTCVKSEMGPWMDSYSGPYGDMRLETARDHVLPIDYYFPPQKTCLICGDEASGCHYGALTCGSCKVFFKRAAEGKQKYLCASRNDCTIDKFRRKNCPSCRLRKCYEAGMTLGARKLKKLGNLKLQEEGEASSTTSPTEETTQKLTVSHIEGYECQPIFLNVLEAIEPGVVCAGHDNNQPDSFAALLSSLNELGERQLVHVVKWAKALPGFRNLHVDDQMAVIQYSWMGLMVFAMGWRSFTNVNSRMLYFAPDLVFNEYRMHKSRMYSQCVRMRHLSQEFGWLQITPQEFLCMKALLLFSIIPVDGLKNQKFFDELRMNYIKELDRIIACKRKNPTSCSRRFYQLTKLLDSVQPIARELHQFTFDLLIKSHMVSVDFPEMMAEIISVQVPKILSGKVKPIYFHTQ
Procedure, shortened: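 HEK293 AR-UAS-bla cells, 10% dialyzed FBS medium; cpd titration + R1881 10 nM final, 16 h 37 C; CCF4 2 h RT; FRET ratio; IC50/efficacy via Hill fit.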

[16] = molecular target: Bile acid receptor (Homo sapiens) (UniProt Q96RI1); experiment: qHTS assay for small molecule antagonists of farnesoid X receptor signaling (AID 588526; calls by dose curve; further: on the % scale 0 is the no-effect control and ±100 the full control effect)
Procedure, shortened: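 Antagonist mode: titrated compounds tested against chenodeoxycholic acid stimulation (normalized to 50 uM CDCA and DMSO) in GeneBLAzer HEK293T cells for 16 h. Beta-lactamase read by CCF4 fluorescence; IC50 from Hill fits.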

[17] = molecular target: Glucocorticoid receptor (Homo sapiens) (UniProt P04150); experiment: qHTS assay for small molecule agonists of glucocorticoid receptor signaling (AID 588532; active means well fitted curve in the direction sought with a large enough effect in the signal ratio, with a control signal flat; the % refers to the signal ratio;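 further: 100% = dexamethasone at 0.1 µM and 0% = DMSO only wells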); settings: HeLa MMTV-bla, beta-lactamase ratio, agonist, 18 h; stronger effect = higher value; percent of dexamethasone control, DMSO zero
Procedure, shortened: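 Cells were plated and rested 3-5 h at 37 C, compounds were added in titration and incubated 18 h, then CCF4 substrate was loaded for 2 h at RT before reading blue/green fluorescence. EC50 came from Hill-equation fitting.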

[18] = qHTS assay for small molecule antagonists of peroxisome proliferator-activated receptor delta signaling (AID 588535; active means well fitted inhibition curve with a large enough effect in the signal ratio, with a control signal flat, not every such curve was filed as active; the % refers to the signal ratio;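 on max response: cells co-treated with a PPAR-delta agonist as stimulator during compound exposure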); settings: HEK293T PPARd-UAS-bla, beta-lactamase FRET ratio, 18 h; 460 nm channel
Procedure, shortened: (§1)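 Cells were seeded at 4000 per well in assay medium containing 2% charcoal/dextran FBS and held 5 hrs at 37 C. Compounds were then added for 18 hrs. CCF4 substrate was applied for 2 hrs at room temperature before fluorescence reading.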

[19] = molecular target: Peroxisome proliferator-activated receptor delta (Homo sapiens) (UniProt Q03181); experiment: as above
Procedure, shortened: as §1

[20] = molecular target: Peroxisome proliferator-activated receptor gamma (Homo sapiens) (UniProt P37231); experiment: qHTS assay for small molecule agonists of peroxisome proliferator-activated receptor gamma signaling (AID 588536; active means well fitted curve in the direction sought with a large enough effect in the signal ratio, with a control signal flat, not every such curve was filed as active; the % refers to the signal ratio;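 further: 0% = DMSO basal wells and 100% = rosiglitazone at 2 µM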)
Procedure, shortened: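 GeneBLAzer PPAR-gamma-UAS-bla HEK293 cells in 1% charcoal/dextran-treated FBS medium were treated 16 h at 37 C with compounds. Beta-lactamase activity was read by CCF4 ratio (460/530 nm). Response was normalized to 2 uM rosiglitazone (100%) and DMSO, then Hill-fitted for EC50 and efficacy.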

[21] = molecular target: Vitamin D3 receptor (Homo sapiens) (UniProt P11473); experiment: qHTS assay for small molecule antagonists of vitamin D receptor signaling (AID 588541; calls by dose curve)
Vitamin D3 receptor (Homo sapiens), sequence (P11473 whole entry, looked up): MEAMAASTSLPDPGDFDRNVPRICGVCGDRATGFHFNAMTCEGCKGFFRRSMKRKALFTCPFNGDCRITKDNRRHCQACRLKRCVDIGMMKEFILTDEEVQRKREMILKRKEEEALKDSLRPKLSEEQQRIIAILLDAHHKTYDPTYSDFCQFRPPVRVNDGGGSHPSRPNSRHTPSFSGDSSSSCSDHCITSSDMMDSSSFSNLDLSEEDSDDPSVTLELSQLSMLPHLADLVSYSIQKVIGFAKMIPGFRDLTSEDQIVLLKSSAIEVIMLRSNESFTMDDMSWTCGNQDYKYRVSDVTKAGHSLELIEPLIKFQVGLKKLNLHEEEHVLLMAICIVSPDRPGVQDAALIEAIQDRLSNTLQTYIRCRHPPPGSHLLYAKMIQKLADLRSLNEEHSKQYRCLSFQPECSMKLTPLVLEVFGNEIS
Procedure, shortened: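 VDR-UAS-bla HEK293T cells in 2% charcoal-stripped FBS were stimulated with 1-alpha,25-dihydroxyvitamin D3 (3 nM final) plus compound for 16 h at 37 C. The beta-lactamase CCF4 readout was normalized to 50 nM agonist and DMSO, and Hill fits gave IC50.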

[22] = molecular target: Vitamin D3 receptor (Homo sapiens) (UniProt P11473); experiment: qHTS assay for small molecule agonists of vitamin D receptor signaling (AID 588543; calls by dose curve;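 further: 0% = DMSO basal and 100% = reference agonist control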)
Procedure, shortened: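 β-lactamase reporter, VDR-UAS-bla HEK293T, agonist mode. Cells plated 5 h at 37 °C, compound titration 16 h at 37 °C, CCF4 dye 2 h RT, ratio 460/530 nm. Hill fit → EC50, efficacy vs 50 nM 1α,25-(OH)2D3.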

[23] = molecular target: Luciferin 4-monooxygenase (Photinus pyralis) (UniProt P08659); experiment: Biochemical firefly luciferase enzyme assay for NPC (AID 624030);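 further: purified P. pyralis luciferase at 10 nM with luciferin and ATP substrate; 0% = DMSO and -100% = full luciferase inhibition by PTC124 control; nearly all actives have a fitted effect of over 70% in size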
Procedure, shortened: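 Purified P. pyralis luciferase at 10 nM in 50 mM Tris Acetate (final), luminescence read within 5 minutes of enzyme addition to compounds. Activity normalised to PTC124 versus DMSO; concentration-response curves classed by r2, magnitude and activity.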

[24] = qHTS assay for environmental chemicals that activate the Aryl hydrocarbon Receptor (AhR) signaling pathway (AID 651777); settings: 1A2-DRE human hepatoma cells, luciferase, 24 h; activation: stronger effect = higher value; further: % of control where 0% means no effect; nearly all actives have a fitted effect of over 15% in size
Procedure, shortened: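 Reporter gene assay: hepatoma cells with DRE/CYP1A2-luciferase, 24 hr compound incubation at 37 C, 5% CO2, luminescence after One-Glo (30 min, RT).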

[25] = qHTS assay for cell viability of HEK293 cells (AID 743288); settings: ATP luminescence (CellTiter-Glo), 18 h; max response: stronger effect = lower value; further: on the % scale 0 is the no-effect control and ±100 the full control effect; nearly all actives have a fitted effect of over 50% in size
Procedure, shortened: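 Environmental chemicals tested in qHTS format against parental HEK293 cells; 18 h treatment, 37 C; read-out ATP luminescence (CellTiter-Glo), 30 min RT development.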

[26] = molecular target: Nuclear receptor subfamily 1 group I member 2 (Rattus norvegicus) (UniProt Q9R1A7); experiment: qHTS assay for small molecule activators of the rat pregnane X receptor (rPXR) signaling pathway (AID 651751; call rule not given here; further: 0% is about no effect); settings: rPXR reporter cells, luciferase (One-Glo), 24 h
Nuclear receptor subfamily 1 group I member 2 (Rattus norvegicus), sequence (Q9R1A7 whole entry, looked up): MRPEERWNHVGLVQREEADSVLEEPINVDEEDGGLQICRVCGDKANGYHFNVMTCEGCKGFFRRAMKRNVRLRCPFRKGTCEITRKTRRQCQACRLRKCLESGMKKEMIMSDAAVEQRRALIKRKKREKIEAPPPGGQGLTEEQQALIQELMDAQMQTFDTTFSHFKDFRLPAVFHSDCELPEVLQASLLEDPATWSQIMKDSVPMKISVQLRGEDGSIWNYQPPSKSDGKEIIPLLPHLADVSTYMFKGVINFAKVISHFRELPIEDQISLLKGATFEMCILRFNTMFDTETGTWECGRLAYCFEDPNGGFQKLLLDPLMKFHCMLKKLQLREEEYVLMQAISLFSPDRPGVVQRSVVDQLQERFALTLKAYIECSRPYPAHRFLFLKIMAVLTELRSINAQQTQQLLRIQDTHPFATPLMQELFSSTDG

[27] = qHTS assay for small molecule activators of the human pregnane X receptor (PXR) signaling pathway (AID 720659; call rule not given here; further: 0% is about no effect)

CCOC(=O)C1=C(C)NC(C)=C(C(=O)OC)[C@H]1c1cccc(Cl)c1Cl
inactive: activity change, negative = inhibition [1] -9.86% [at 38 µM] | activity, negative = inhibition [2] -0.0099% [at 38 µM] | Potency [3] > 46 µM | Potency [4] > 46 µM | Potency [5] | Potency [6] | Potency [7] | outcome [8] | outcome [9]

Cc1cc(C(C)(C)CC(C)(C)C)ccc1OCCOCC[N+](C)(C)Cc1ccccc1
active: Potency [13] 35.5 µM
inactive: activity change, negative = inhibition [1] 18.1% | activity, negative = inhibition [2] 4.17% | Potency [3] > 20.6 µM | Potency [4] > 20.6 µM | Potency [5] | Potency [6] | Potency [10] | Potency [11] | Potency [12] | outcome [14] | outcome [15] | Potency [16] | activation [17] -7.21% | outcome [19] | outcome [20] | Potency [21] | outcome [22] | Potency [23] | activation [24] 0.146% | max response [25] -29.5% | max response [26] -12.4% | outcome [27]
14.2%: max response [18]
